Records with an inconclusive call do not appear. The source made the active and inactive calls. Unless noted, the call rests on the fitted dose curve.
Tests used:
[1] = biological target: Estrogen receptor (Homo sapiens) (UniProt P03372); experiment: qHTS assay for small molecule antagonists of estrogen receptor alpha signaling (AID 588513; active means well fitted curve in the direction sought with a large enough effect in the signal ratio, with a control signal flat, not every such curve was filed as active; the % refers to the signal ratio; further: on the % scale 0 is the no-effect control and ±100 the full control effect)
Outline: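 Antagonist-mode qHTS in ER-alpha-UAS-bla HEK 293 cells: compound titration, 0.5nM estradiol for 18 h, CCF4 fluorescence, Hill-derived IC50.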

[2] = biological target: Estrogen receptor (Homo sapiens) (UniProt P03372); experiment: qHTS assay for small molecule agonists of estrogen receptor alpha signaling (AID 588514);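 further: 0% = vehicle only and 100% = reference agonist; nearly all actives have a fitted effect of over 70% in size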
Outline: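 Read-out: CCF4 fluorescence from a beta-lactamase reporter in ER-alpha-UAS-bla HEK 293 cells after 18 hrs of compound exposure at 37 C. Normalized to 20 nM 17-beta-estradiol (100%) and DMSO (0%).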

[3] = qHTS assay for small molecule agonists of retinoid X receptor alpha signaling (AID 588544); settings: HEK293T RXRa-UAS-bla, beta-lactamase reporter, 18 h; 530 nm emission;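 on activation: 0% = DMSO basal wells and 100% = reference agonist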
[4] = biological target: Retinoic acid receptor RXR-alpha (Homo sapiens) (UniProt P19793); experiment: as above
[5] = biological target: Thyroid hormone receptor beta (Homo sapiens) (UniProt P10828); experiment: qHTS assay for small molecule agonists of thyroid hormone receptor beta signaling (AID 588545);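 further: 0% = DMSO only and 100% = 10 nM T3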
Outline: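 TR-UAS-bla GripTite HEK 293 cells (2500/well, medium with 2% charcoal/dextran FBS) were treated in agonist mode for 18 h at 37 C, titrated. Beta-lactamase was read by CCF4 ratio after 2 h; normalized to 10 nM T3 (100%) and DMSO, Hill-fitted for EC50 and efficacy.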

[6] = qHTS assay for small molecule antagonists of retinoid X receptor alpha signaling (AID 588546; active means well fitted inhibition curve with a large enough effect in the signal ratio, with a control signal flat, not every such curve was filed as active; the % refers to the signal ratio;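 further: cells stimulated with 9-cis-retinoic acid as agonist; on the % scale 0 is the no-effect control and ±100 the full control effect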); settings: HEK293T RXRa-UAS-bla, beta-lactamase ratio, antagonist mode; measured here: W530 green channel, cytotoxicity proxy
Outline: (§1)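 Beta-lactamase reporter inhibition, read as CCF4 fluorescence ratio (ex 405, em 460/530 nm) after 2 h at RT. HEK293T UAS-bla cells, 2500/well, were stimulated with 9-cis-RA at 500 or 100 nM final alongside test compound for 18 h at 37 C.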

[7] = biological target: Retinoic acid receptor RXR-alpha (Homo sapiens) (UniProt P19793); experiment: as above; settings: HEK293T RXRa-UAS-bla, beta-lactamase ratio, antagonist mode
Outline: as §1

[8] = biological target: Thyroid hormone receptor beta (Homo sapiens) (UniProt P10828); experiment: qHTS assay for small molecule antagonists of thyroid hormone receptor beta signaling (AID 588547; active means well fitted inhibition curve with a large enough effect in the signal ratio, with a control signal flat, not every such curve was filed as active; the % refers to the signal ratio;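 further: cells stimulated with 0.4 nM T3 agonist during compound exposure; series mostly up to about 77 µM; on the % scale 0 is the no-effect control and ±100 the full control effect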); settings: TR-UAS-bla HEK293, beta-lactamase ratio, antagonist mode, 18 h
Outline: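 Inhibition of T3-driven (0.4nM final) beta-lactamase reporter activity was measured over 0.59 nM to 92 uM compound after 18 h at 37 C. The cells were GripTite HEK293 TR-UAS-bla in charcoal/dextran-stripped serum, with CCF4 ratio read-out and IC50 from Hill fits.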

[9] = qHTS assay for small molecule activators of the p53 signaling pathway (AID 651743; active means well fitted activation curve with a large enough effect in the signal ratio, not every such curve was filed as active; the % refers to the signal ratio; further: series mostly up to about 92 µM; % of control where 0% means no effect); settings: HCT-116 p53RE-bla, beta-lactamase FRET ratio, 16 h; activation: stronger effect = higher value
Outline: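 A beta-lactamase reporter under p53 response element control, stably carried by HCT-116 cells, reported pathway activation. Test compounds were applied for 16 hours at 37 C, and fluorescence was measured 2 hours after adding the B/G FRET substrate.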

[10] = qHTS assay for environmental chemicals that activate the Aryl hydrocarbon Receptor (AhR) signaling pathway (AID 651777; active means well fitted curve in the direction sought with a large enough effect; an effect the other way counts as inactive or inconclusive; further: % of control where 0% means no effect; nearly all actives have a fitted effect of over 15% in size); settings: 1A2-DRE human hepatoma cells, luciferase, 24 h; activation: stronger effect = higher value
Outline: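 Reporter gene assay: hepatoma cells with DRE/CYP1A2-luciferase, 24 hr compound incubation at 37 C, 5% CO2, luminescence after One-Glo (30 min, RT).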

[11] = biological target: Peroxisome proliferator-activated receptor alpha (Homo sapiens) (UniProt Q07869); experiment: qHTS assay for small molecule agonists of the peroxisome proliferator-activated receptor alpha (PPARalpha) signaling pathway (AID 651778; active means well fitted curve in the direction sought with a large enough effect; an effect the other way counts as inactive or inconclusive; further: % of control where 0% means no effect); settings: PathHunter PPARalpha complementation, chemiluminescence, 6 h; max response: stronger effect = higher value
Outline: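 Chemiluminescence from complemented enzyme reported PPARalpha activation in cells after 6 hr of compound treatment at 37 C. The detection reagent was incubated for 60 min at room temperature, and compounds were scored as agonists.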

[12] = qHTS assay for small molecule agonists of the antioxidant response element (ARE) signaling pathway measured by Nrf2-dependant transcriptional activity (AID 720636; active means well fitted curve in the direction sought with a large enough effect in the repeat runs; an effect the other way counts as inactive or inconclusive;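 further: HepG2 cells with an ARE-driven luciferase reporter; % of control where 0% means no effect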)
Outline: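 Nrf2-dependent transcription is measured in ARE-luc HepG2 cells: compound is applied for 16 hr at 37 C after a 6 hr attachment period, and luciferase activity is quantified by luminescence using ONE-Glo.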

[13] = qHTS assay for small molecule agonists of the antioxidant response element (ARE) signaling pathway measured by Nrf2-dependant transcriptional activity - cell viability counter screen (AID 720653; active means well fitted curve in the direction sought with a large enough effect in the repeat runs; an effect the other way counts as inactive or inconclusive; further: on the % scale 0 is the no-effect control and ±100 the full control effect); settings: ARE-bla HepG2 viability, CellTiter-Glo ATP luminescence, 16 h; max response: stronger effect = lower value
Outline: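 Cytotoxicity counter screen: intracellular ATP quantified by CellTiter-Glo luminescence in the same ARE-bla HepG2 plates, after 16 h compound exposure and a 2 h beta-lactamase substrate step.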

[14] = qHTS assay for cell viability of HEK293 cells (AID 743288; active means well fitted curve in the direction sought with a large enough effect; an effect the other way counts as inactive or inconclusive; further: on the % scale 0 is the no-effect control and ±100 the full control effect; nearly all actives have a fitted effect of over 50% in size); settings: ATP luminescence (CellTiter-Glo), 18 h; max response: stronger effect = lower value
Outline: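 HEK293, 18 h, 37 C, ATP luminescence. Cells at 2,000/well were allowed at least 5 h to settle before dosing; CellTiter-Glo developed 30 min at RT.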

[15] = qHTS assay for cell viability of the p53RE-bla HCT-116 cell line (AID 743292; active means well fitted curve in the direction sought with a large enough effect; an effect the other way counts as inactive or inconclusive; further: on the % scale 0 is the no-effect control and ±100 the full control effect; nearly all actives have a fitted effect of over 55% in size)
Outline: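 ATP-based luminescence, 16 h compound exposure at 37 C, p53RE-bla HCT-116 cells at 4,000/well.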

[16] = biological target: Glucocorticoid receptor (Homo sapiens) (UniProt P04150); experiment: qHTS assay for small molecule agonists of glucocorticoid receptor signaling (AID 588532; active means well fitted curve in the direction sought with a large enough effect in the signal ratio, with a control signal flat; the % refers to the signal ratio;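 further: 100% = dexamethasone at 0.1 µM and 0% = DMSO only wells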); settings: HeLa MMTV-bla, beta-lactamase ratio, agonist, 18 h; activation: stronger effect = higher value, percent of dexamethasone control, DMSO zero
Outline: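 Quantitative HTS using CellSensor MMTV-bla HeLa cells in charcoal/dextran-treated serum; compounds tested up to 92 uM. After 18 h at 37 C, CCF4 dye reported reporter induction.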

[17] = biological target: Peroxisome proliferator-activated receptor delta (Homo sapiens) (UniProt Q03181); experiment: qHTS assay for small molecule agonists of peroxisome proliferator-activated receptor delta signaling (AID 588534);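 further: 0% = DMSO basal wells and 100% = positive control agonist at 10 µM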
Outline: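 Titration series tested in agonist mode on beta-lactamase reporter cells; 18 hrs at 37 C after a 5 hr pre-incubation. Readout: CCF4 fluorescence, 2 hrs RT. Hill equation gives EC50 and maximal response.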

[18] = biological target: Vitamin D3 receptor (Homo sapiens) (UniProt P11473); experiment: qHTS assay for small molecule antagonists of vitamin D receptor signaling (AID 588541)
Outline: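 Antagonist-mode beta-lactamase reporter assay: HEK293T VDR-UAS-bla cells were exposed to titrated compound alongside 1-alpha,25-dihydroxyvitamin D3 at 3 nM final for 16 h. Values were normalized to the 50 nM agonist control and DMSO basal, with IC50 and efficacy from Hill equation fits.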

[19] = biological target: Vitamin D3 receptor (Homo sapiens) (UniProt P11473); experiment: qHTS assay for small molecule agonists of vitamin D receptor signaling (AID 588543);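 further: 0% = DMSO basal and 100% = reference agonist control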
Outline: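 Measured: β-lactamase reporter activity (CCF4, 405 nm excitation, 460/530 nm emission) in HEK293T VDR-UAS-bla cells after 16 h compound exposure at 37 °C. Normalization against 50 nM 1α,25-dihydroxyvitamin D3 and DMSO; Hill-fit EC50.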

[20] = biological target: Nuclear receptor subfamily 1 group I member 2 (Rattus norvegicus) (UniProt Q9R1A7); experiment: qHTS assay for small molecule activators of the rat pregnane X receptor (rPXR) signaling pathway (AID 651751; call rule not given here; further: 0% is about no effect); settings: rPXR reporter cells, luciferase (One-Glo), 24 h
Chain of Nuclear receptor subfamily 1 group I member 2 (Rattus norvegicus) (Q9R1A7 whole entry, looked up): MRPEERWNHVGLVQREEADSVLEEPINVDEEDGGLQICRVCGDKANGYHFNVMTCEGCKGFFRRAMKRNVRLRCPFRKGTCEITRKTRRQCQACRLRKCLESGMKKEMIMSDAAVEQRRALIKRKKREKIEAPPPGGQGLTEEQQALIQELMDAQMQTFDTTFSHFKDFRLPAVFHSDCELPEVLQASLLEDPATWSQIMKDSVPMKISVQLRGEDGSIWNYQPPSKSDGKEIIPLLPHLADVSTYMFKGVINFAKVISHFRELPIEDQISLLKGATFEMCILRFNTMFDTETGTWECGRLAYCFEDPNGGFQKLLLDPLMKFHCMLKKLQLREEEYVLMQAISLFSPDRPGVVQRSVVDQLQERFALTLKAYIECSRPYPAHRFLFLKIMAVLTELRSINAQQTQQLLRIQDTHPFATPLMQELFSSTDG

Chain of Vitamin D3 receptor (Homo sapiens) (P11473 whole entry, looked up): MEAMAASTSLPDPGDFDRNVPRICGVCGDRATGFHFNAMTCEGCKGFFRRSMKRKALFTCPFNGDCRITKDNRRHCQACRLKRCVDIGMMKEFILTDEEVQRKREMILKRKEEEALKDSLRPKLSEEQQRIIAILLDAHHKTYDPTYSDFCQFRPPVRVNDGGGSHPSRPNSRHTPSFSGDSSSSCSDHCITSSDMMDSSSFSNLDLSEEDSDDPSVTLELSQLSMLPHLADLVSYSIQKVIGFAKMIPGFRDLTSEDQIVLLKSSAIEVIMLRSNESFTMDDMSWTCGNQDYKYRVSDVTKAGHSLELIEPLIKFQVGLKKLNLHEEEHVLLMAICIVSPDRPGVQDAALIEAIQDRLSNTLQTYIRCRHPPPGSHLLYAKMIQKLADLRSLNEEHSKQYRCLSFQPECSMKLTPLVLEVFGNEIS
Chain of Estrogen receptor (Homo sapiens) (P03372 whole entry, looked up): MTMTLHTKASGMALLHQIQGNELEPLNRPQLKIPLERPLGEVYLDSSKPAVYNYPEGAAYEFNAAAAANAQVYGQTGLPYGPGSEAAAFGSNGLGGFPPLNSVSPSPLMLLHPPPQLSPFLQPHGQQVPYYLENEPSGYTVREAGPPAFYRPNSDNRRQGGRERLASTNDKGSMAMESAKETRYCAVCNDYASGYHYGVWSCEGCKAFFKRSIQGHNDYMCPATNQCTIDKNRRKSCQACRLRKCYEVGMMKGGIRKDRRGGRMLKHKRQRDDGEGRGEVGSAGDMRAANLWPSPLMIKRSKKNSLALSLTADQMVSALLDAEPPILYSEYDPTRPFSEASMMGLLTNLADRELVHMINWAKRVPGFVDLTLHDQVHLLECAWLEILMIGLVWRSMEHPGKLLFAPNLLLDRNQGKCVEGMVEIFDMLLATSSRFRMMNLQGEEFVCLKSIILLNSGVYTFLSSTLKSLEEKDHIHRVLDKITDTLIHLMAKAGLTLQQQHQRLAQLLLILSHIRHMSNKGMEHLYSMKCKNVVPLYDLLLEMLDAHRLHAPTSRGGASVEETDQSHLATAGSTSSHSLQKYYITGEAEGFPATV
Chain of Thyroid hormone receptor beta (Homo sapiens) (P10828 whole entry, looked up): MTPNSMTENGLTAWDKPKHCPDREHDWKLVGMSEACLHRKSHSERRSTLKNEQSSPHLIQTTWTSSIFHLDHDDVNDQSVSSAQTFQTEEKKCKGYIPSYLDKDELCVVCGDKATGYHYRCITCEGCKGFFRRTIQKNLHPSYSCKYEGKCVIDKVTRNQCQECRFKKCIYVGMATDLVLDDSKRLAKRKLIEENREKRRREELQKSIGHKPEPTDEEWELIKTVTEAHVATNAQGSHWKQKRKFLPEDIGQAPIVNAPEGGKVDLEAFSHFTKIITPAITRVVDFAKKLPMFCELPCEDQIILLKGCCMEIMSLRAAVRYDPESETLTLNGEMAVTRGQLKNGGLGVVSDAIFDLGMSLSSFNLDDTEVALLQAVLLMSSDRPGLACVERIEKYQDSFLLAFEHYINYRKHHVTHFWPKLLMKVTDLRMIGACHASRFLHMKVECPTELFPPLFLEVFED
Chain of Retinoic acid receptor RXR-alpha (Homo sapiens) (P19793 whole entry, looked up): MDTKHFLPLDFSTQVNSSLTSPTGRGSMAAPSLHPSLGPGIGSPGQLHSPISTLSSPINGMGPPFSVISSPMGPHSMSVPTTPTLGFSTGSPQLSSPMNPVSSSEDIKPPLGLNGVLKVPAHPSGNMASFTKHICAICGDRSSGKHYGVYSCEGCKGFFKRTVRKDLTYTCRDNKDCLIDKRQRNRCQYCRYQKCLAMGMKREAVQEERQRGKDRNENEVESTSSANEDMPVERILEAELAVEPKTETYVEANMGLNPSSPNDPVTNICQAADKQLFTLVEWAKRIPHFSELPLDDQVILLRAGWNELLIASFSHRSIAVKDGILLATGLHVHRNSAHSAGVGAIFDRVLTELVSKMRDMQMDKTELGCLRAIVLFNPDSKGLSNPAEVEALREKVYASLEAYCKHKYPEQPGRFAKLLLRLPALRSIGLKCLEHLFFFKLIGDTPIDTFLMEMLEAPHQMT
Chain of Peroxisome proliferator-activated receptor alpha (Homo sapiens) (Q07869 whole entry, looked up): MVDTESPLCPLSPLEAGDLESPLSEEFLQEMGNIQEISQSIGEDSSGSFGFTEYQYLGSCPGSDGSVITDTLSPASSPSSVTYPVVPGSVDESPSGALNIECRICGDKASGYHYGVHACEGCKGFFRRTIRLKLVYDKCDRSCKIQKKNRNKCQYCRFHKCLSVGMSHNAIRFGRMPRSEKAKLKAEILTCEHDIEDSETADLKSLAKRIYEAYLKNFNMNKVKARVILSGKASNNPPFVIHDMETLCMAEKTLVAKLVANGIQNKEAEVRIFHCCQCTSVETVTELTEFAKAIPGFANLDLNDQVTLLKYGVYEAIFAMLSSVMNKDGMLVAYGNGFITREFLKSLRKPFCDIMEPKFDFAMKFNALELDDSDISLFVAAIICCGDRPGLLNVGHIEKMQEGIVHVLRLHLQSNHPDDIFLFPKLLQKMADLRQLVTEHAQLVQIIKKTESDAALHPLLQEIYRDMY
Chain of Glucocorticoid receptor (Homo sapiens) (P04150 whole entry, looked up): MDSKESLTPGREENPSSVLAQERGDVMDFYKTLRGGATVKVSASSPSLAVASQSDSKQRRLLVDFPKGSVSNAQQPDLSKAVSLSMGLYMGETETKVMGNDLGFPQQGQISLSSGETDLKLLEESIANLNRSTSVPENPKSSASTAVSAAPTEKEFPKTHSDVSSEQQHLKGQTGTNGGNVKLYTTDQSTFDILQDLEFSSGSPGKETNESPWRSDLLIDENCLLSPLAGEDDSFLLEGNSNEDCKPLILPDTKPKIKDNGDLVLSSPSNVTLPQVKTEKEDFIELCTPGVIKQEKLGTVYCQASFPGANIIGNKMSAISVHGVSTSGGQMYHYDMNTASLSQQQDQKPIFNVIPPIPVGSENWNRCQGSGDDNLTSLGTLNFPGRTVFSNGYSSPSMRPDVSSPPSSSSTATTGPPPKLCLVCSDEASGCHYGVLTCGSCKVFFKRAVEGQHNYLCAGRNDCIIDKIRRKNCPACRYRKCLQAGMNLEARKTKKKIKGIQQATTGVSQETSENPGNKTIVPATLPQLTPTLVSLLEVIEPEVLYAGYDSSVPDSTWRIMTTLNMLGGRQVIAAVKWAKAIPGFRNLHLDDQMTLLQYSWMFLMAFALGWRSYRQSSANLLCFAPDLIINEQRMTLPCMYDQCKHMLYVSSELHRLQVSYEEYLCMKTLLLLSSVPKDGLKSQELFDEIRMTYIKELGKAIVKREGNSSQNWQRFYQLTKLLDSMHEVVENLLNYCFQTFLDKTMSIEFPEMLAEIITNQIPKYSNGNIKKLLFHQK
Chain of Peroxisome proliferator-activated receptor delta (Homo sapiens) (Q03181 whole entry, looked up): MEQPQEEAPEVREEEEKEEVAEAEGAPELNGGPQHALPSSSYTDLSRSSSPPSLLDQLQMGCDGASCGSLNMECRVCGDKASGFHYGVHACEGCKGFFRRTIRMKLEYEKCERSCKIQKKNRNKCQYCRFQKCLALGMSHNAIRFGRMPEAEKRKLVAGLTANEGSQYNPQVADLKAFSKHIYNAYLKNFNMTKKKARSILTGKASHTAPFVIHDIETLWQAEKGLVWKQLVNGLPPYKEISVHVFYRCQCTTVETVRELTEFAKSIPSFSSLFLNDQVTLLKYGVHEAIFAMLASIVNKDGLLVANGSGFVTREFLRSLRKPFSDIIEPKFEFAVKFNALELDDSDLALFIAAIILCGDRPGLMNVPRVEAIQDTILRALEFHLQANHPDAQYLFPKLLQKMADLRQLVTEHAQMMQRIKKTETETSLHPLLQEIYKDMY

CCN(CC)C(=O)C(C)Oc1cccc2ccccc12 (stereo not drawn)
Potency [1]: inactive | Potency [2]: inactive | max response [3]: 5.95% | Potency [4]: inactive | Potency [5]: inactive | max response [6]: -20.3% | max response [7]: -6.13% (inactive) | activity change % (negative = inhibition) [8]: -8.01% (inactive) | activation [9]: -0.234% (inactive) | activation [10]: 1.45% (inactive) | max response [11]: 0.442% (inactive) | Potency [12]: inactive | max response [13]: -4.78% (inactive) | max response [14]: -1.61% (inactive) | Potency [15]: inactive

O=C(NC(=O)c1c(F)cccc1F)Nc1ccc(OC(F)(F)C(F)OC(F)(F)F)c(Cl)c1 (stereo not drawn)
Potency [1]: inactive | Potency [2]: inactive | activation [16]: -15.7% (inactive) | outcome [17]: inactive | Potency [18]: inactive | outcome [19]: inactive | max response [3]: -12.6% | Potency [4]: inactive | max response [6]: -11.8% | activity change % (negative = inhibition) [8]: 12.3% (inactive) | activation [10]: 1.49% (inactive) | max response [11]: 0.139% (inactive) | Potency [12]: inactive | max response [13]: -4.81% (inactive) | max response [14]: -16.7% (inactive) | Potency [15]: inactive | max response [20]: 1.96% (inactive)

CCNc1nc(NCC)nc(SC)n1
Potency [1]: inactive | Potency [2]: inactive | activation [16]: -3.89% (inactive) | outcome [19]: inactive | max response [3]: -4.09% | Potency [4]: inactive | Potency [5]: inactive | max response [6]: -14% | max response [7]: -3.26% (inactive) | activity change % (negative = inhibition) [8]: -6.04% (inactive) | max response [11]: 0.186% (inactive) | Potency [12]: inactive | max response [13]: 8.18% (inactive) | max response [14]: -5.22% (inactive) | Potency [15]: inactive | max response [20]: 1.83% (inactive)
